As a reminder, the inhibition is the change of the read-out against control, counted positive when it falls.

The values that follow come from ChEMBL document CHEMBL1961873, “Compounds: GSK PKIS; Assays: Nanosyn kinase panel” (2012).

The first experiment deals with Macrophage colony-stimulating factor 1 receptor (Homo sapiens) (UniProt P07333). Particulars: at 0.1 µM.
Chain of Macrophage colony-stimulating factor 1 receptor (Homo sapiens) (P07333 whole entry): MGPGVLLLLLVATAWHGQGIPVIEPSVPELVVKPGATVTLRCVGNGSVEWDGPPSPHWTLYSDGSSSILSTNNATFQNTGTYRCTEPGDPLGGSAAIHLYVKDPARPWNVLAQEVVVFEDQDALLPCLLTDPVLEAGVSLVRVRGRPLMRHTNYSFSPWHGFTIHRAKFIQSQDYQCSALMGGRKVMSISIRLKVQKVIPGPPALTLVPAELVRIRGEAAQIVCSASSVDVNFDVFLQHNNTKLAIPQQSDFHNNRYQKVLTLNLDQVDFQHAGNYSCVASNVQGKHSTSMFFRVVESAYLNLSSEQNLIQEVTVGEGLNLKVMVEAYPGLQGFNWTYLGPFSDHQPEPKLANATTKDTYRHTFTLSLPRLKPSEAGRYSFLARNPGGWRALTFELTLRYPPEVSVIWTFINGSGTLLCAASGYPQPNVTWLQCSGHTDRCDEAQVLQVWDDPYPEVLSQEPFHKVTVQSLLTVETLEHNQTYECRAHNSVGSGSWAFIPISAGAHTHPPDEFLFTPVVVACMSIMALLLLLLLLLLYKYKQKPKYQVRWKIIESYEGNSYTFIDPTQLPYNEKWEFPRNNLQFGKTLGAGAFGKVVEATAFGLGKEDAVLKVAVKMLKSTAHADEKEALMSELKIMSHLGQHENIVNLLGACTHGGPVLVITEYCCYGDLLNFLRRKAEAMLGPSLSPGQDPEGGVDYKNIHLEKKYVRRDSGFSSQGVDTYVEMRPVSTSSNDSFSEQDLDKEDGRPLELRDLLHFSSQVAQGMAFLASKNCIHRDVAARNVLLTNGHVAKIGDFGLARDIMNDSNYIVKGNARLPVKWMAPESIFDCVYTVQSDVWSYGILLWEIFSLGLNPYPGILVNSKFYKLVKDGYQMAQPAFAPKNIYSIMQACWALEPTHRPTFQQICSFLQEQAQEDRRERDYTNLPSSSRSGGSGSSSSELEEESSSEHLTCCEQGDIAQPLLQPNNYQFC
Regarding `COc1cc2ncn(-c3cc(OCc4cccs4)c(C(N)=O)s3)c2cc1OC`, the inhibition was 1.28%.
As for `COc1cc(C)c(N(C)C(=O)CN(C)C)cc1Nc1nc(Nc2cccc(F)c2C(N)=O)c2cc[nH]c2n1`, the inhibition is -0.28%.
Consider `CN(C)CCCNc1nccc(-c2c(-c3ccc(F)cc3)nn3cc(C(F)(F)F)ccc23)n1`, for which the inhibition amounted to 2.1%.
`COc1cccc(/C=N/Nc2ncnc3c2cnn3-c2cccc(OC)c2)c1`: the inhibition came to 1.79%.
Still for that read-out and setting: in the case of `CCC(=O)Nc1ccc(C)c(-c2ccc(C(=O)NCC3CC3)cc2)c1` it was -2.39%.
Turning to `CCS(=O)(=O)c1ccc(OC)c(Nc2ncc(-c3cccc(-c4ccccc4F)c3)o2)c1`, the inhibition stood at 4.55%.
Consider `C#Cc1cccc(Nc2ncnc3ccc(OCCCCNCCS(C)(=O)=O)cc23)c1`, for which the inhibition stood at 4.11%.
On to `CS(=O)(=O)CCNCc1ccc(-c2ccc3ncnc(Nc4ccc(OCc5ccccc5)c(Br)c4)c3c2)o1`, for which the inhibition is -1.9%.
On the same count and under the same terms, the value for `COc1cc2ncn(-c3cc(OCCc4ccccc4)c(C(N)=O)s3)c2cc1OC` was -0.81%.
For `NS(=O)(=O)c1ccc(N/N=C2\C(=O)Nc3ccc(-c4cnco4)cc32)cc1`, the inhibition was determined as 4.76%.
As to `Cc1ccc(C(=O)NC2CCC2)cc1-c1ccc(C(=O)NCC2CC2)cc1`, the inhibition is -2.9%.
Take `COc1cc(N2CCN(C(C)C)CC2)ccc1Nc1nc(Nc2ccc(F)cc2C(=O)NC[C@@H](O)CO)c2cc[nH]c2n1`: the inhibition turned out to be 1.22%.
With `COc1ccc2ncn(-c3cc(O[C@H](C)c4ccccc4Cl)c(C(N)=O)s3)c2c1`, the inhibition turned out to be 3.05%.
On the same count and under the same terms, the value for `Fc1ccc(-c2nc3n(c2-c2ccncc2)CCS3)cc1` was 0.95%; that for `CN1CCN(CCCNc2nc3ccc(Oc4ccc(NC(=O)Nc5cc(C(F)(F)F)ccc5F)cc4)cc3[nH]2)CC1` was 3.57%.
On to `Fc1ccc(-c2c(-c3ccncc3)nc3n2CCS3)cc1`, for which the inhibition is 1.54%.
Same read-out and setting: the value for `NCc1ccc(-n2c(-c3nonc3N)nc3cnccc32)cc1` was 12.5%; that for `CCS(=O)(=O)c1ccc(OC)c(Nc2ncc(-c3ccccc3Cl)o2)c1` was 9.53%.
Same read-out and setting: in the case of `Fc1ccc(-c2ncn(C3CCNCC3)c2-c2ccnc(Oc3ccc(F)c(F)c3)n2)cc1` it was 1.11%; in that of `Fc1ccc(-c2ncn(C3CCNCC3)c2-c2ccnc(Oc3ccc(Oc4ccccc4)cc3)n2)cc1`, 2.27%; in that of `C[C@@H](Oc1cc(-n2cnc3ccc(OC4CCN(C)CC4)cc32)sc1C(N)=O)c1ccccc1Cl`, 3.34%.
`c1ccc(-c2n[nH]cc2-c2ccnc(-c3ccc(OCCN4CCOCC4)cc3)c2)nc1`: the inhibition came out at 2.4%.
Turning to `COc1cccc(-n2cnc3c(N/N=C/c4ccncc4)ncnc32)c1`, the inhibition stood at 4.43%.
Still for that read-out and setting: the value for `C[C@@H](Oc1cc(-n2cnc3ccc(OCC4CCN(C)CC4)cc32)sc1C(N)=O)c1ccccc1Cl` was 4.53%; that for `CCN(CC)Cc1ccc(Nc2nccc(-c3cnn4ncccc34)n2)cc1` was 29.6%; that for `Cc1nnc(-c2ccc(C)c(-c3ccc(C(=O)NCc4ccc(Cl)cc4)cc3)c2)o1` was 2.43%.
Same read-out and setting: the value for `O=C(Nc1n[nH]c2cc(-c3ccccc3)ccc12)C1CC1` was 4.54%.
The same measure, in the same setting: the value for `COc1cc(Nc2ncc3c(C)nc(-c4cccc(Oc5ccccc5)c4)n3n2)cc(OC)c1OC` was 1.83%; that for `Clc1ccc(CNc2nccc(-c3cnn4ncccc34)n2)cc1` was 1.45%.
As to `CN(C)c1ccc2c(c1)/C(=C/Nc1ccc(S(N)(=O)=O)cc1)C(=O)N2`, the inhibition is 4.82%.
The same measure, in the same setting: the value for `CNC(=O)c1cncc(/C=C/c2c(C)cccc2C)c1` was 12%; that for `COc1cc(Nc2ncc3c(C)nc(-c4cccc(C(F)(F)F)c4)n3n2)cc(OC)c1OC` was 32.9%.

The next experiment has the same target. Particulars: at 1 µM.
Regarding `COc1cc2ncn(-c3cc(OCc4cccs4)c(C(N)=O)s3)c2cc1OC`, the inhibition amounted to 11.7%.
The same measure, in the same setting: in the case of `COc1cc(C)c(N(C)C(=O)CN(C)C)cc1Nc1nc(Nc2cccc(F)c2C(N)=O)c2cc[nH]c2n1` it was 4.04%; in that of `CN(C)CCCNc1nccc(-c2c(-c3ccc(F)cc3)nn3cc(C(F)(F)F)ccc23)n1`, 2.47%.
The same measure, in the same setting: the value for `COc1cccc(/C=N/Nc2ncnc3c2cnn3-c2cccc(OC)c2)c1` was 6.37%.
On to `CCC(=O)Nc1ccc(C)c(-c2ccc(C(=O)NCC3CC3)cc2)c1`, for which the inhibition was 2.95%.
Still for that read-out and setting: the value for `CCS(=O)(=O)c1ccc(OC)c(Nc2ncc(-c3cccc(-c4ccccc4F)c3)o2)c1` was 27.2%; that for `C#Cc1cccc(Nc2ncnc3ccc(OCCCCNCCS(C)(=O)=O)cc23)c1` was 2.93%.
Regarding `CS(=O)(=O)CCNCc1ccc(-c2ccc3ncnc(Nc4ccc(OCc5ccccc5)c(Br)c4)c3c2)o1`, the inhibition amounted to 6.06%.
As to `COc1cc2ncn(-c3cc(OCCc4ccccc4)c(C(N)=O)s3)c2cc1OC`, the inhibition came to 4.7%.
On to `NS(=O)(=O)c1ccc(N/N=C2\C(=O)Nc3ccc(-c4cnco4)cc32)cc1`, for which the inhibition was found to be 27.8%.
On to `Cc1ccc(C(=O)NC2CCC2)cc1-c1ccc(C(=O)NCC2CC2)cc1`, for which the inhibition came to 4.65%.
Same read-out and setting: in the case of `COc1cc(N2CCN(C(C)C)CC2)ccc1Nc1nc(Nc2ccc(F)cc2C(=O)NC[C@@H](O)CO)c2cc[nH]c2n1` it was 0.02%; in that of `COc1ccc2ncn(-c3cc(O[C@H](C)c4ccccc4Cl)c(C(N)=O)s3)c2c1`, 14.4%; in that of `Fc1ccc(-c2nc3n(c2-c2ccncc2)CCS3)cc1`, 1.38%.
On to `CN1CCN(CCCNc2nc3ccc(Oc4ccc(NC(=O)Nc5cc(C(F)(F)F)ccc5F)cc4)cc3[nH]2)CC1`, for which the inhibition was 17.3%.
In the case of `Fc1ccc(-c2c(-c3ccncc3)nc3n2CCS3)cc1`, the inhibition amounted to 1.37%.
The same measure, in the same setting: in the case of `NCc1ccc(-n2c(-c3nonc3N)nc3cnccc32)cc1` it was 49.6%.
Still for that read-out and setting: the value for `CCS(=O)(=O)c1ccc(OC)c(Nc2ncc(-c3ccccc3Cl)o2)c1` was 40.3%; that for `Fc1ccc(-c2ncn(C3CCNCC3)c2-c2ccnc(Oc3ccc(F)c(F)c3)n2)cc1` was 7.56%.
Turning to `Fc1ccc(-c2ncn(C3CCNCC3)c2-c2ccnc(Oc3ccc(Oc4ccccc4)cc3)n2)cc1`, the inhibition was determined as 3.02%.
Consider `C[C@@H](Oc1cc(-n2cnc3ccc(OC4CCN(C)CC4)cc32)sc1C(N)=O)c1ccccc1Cl`, for which the inhibition was found to be 16.3%.
With `c1ccc(-c2n[nH]cc2-c2ccnc(-c3ccc(OCCN4CCOCC4)cc3)c2)nc1`, the inhibition came out at 8.98%.
Still for that read-out and setting: in the case of `c1ccc(Oc2ccc(Nc3ncc(-c4ccccc4)o3)cc2)cc1` it was 2.76%.
Same read-out and setting: in the case of `COc1cccc(-n2cnc3c(N/N=C/c4ccncc4)ncnc32)c1` it was 24.9%; in that of `C[C@@H](Oc1cc(-n2cnc3ccc(OCC4CCN(C)CC4)cc32)sc1C(N)=O)c1ccccc1Cl`, 17.9%.
Take `CCN(CC)Cc1ccc(Nc2nccc(-c3cnn4ncccc34)n2)cc1`: the inhibition was 68.9%.
Same read-out and setting: in the case of `Cc1nnc(-c2ccc(C)c(-c3ccc(C(=O)NCc4ccc(Cl)cc4)cc3)c2)o1` it was 0.83%; in that of `O=C(Nc1n[nH]c2cc(-c3ccccc3)ccc12)C1CC1`, 5.1%; in that of `COc1cc(Nc2ncc3c(C)nc(-c4cccc(Oc5ccccc5)c4)n3n2)cc(OC)c1OC`, 22.3%.
Same read-out and setting: the value for `Clc1ccc(CNc2nccc(-c3cnn4ncccc34)n2)cc1` was 10.5%.
With `CN(C)c1ccc2c(c1)/C(=C/Nc1ccc(S(N)(=O)=O)cc1)C(=O)N2`, the inhibition worked out at 18.8%.
On the same count and under the same terms, the value for `CNC(=O)c1cncc(/C=C/c2c(C)cccc2C)c1` was 44.4%; that for `COc1cc(Nc2ncc3c(C)nc(-c4cccc(C(F)(F)F)c4)n3n2)cc(OC)c1OC` was 79.8%.
